# Measured values: ChEMBL document CHEMBL2218924, “A broad activity screen in support of a chemogenomic map for kinase signalling research and drug discovery” (Biochem J, 2013)
# Legend:
# [1] = target: T1, Testis-specific serine/threonine-protein kinase 1 (Homo sapiens) (UniProt Q9BXA7); conditions: at 1 µM
# T1 sequence (whole entry): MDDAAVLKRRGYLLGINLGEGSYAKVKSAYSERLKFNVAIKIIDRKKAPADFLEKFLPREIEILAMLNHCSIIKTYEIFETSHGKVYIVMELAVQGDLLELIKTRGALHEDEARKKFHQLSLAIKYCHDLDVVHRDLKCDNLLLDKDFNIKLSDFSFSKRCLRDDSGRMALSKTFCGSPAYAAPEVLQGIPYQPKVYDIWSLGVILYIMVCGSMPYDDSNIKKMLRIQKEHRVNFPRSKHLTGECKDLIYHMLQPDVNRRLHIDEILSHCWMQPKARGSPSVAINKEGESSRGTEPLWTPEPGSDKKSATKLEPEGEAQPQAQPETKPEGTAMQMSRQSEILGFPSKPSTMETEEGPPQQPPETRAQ
# [2] = target: T1, Testis-specific serine/threonine-protein kinase 1 (Homo sapiens); conditions: at 10 µM
# [3] = target: T2, Testis-specific serine/threonine-protein kinase 2 (Homo sapiens) (UniProt Q96PF2); conditions: at 10 µM
# T2 sequence (whole entry): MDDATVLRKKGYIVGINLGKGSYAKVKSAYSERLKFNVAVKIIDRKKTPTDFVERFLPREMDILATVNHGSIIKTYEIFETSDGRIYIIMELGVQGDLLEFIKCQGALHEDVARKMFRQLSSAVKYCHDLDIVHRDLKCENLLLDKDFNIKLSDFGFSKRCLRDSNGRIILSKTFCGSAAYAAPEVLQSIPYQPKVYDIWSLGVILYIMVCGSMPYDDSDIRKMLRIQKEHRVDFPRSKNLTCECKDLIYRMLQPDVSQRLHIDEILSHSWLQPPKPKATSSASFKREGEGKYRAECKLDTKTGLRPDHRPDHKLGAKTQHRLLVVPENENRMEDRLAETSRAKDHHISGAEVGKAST
# [4] = target: T3, Tyrosine-protein kinase Tec (Homo sapiens) (UniProt P42680); conditions: at 1 µM
# T3 sequence (whole entry): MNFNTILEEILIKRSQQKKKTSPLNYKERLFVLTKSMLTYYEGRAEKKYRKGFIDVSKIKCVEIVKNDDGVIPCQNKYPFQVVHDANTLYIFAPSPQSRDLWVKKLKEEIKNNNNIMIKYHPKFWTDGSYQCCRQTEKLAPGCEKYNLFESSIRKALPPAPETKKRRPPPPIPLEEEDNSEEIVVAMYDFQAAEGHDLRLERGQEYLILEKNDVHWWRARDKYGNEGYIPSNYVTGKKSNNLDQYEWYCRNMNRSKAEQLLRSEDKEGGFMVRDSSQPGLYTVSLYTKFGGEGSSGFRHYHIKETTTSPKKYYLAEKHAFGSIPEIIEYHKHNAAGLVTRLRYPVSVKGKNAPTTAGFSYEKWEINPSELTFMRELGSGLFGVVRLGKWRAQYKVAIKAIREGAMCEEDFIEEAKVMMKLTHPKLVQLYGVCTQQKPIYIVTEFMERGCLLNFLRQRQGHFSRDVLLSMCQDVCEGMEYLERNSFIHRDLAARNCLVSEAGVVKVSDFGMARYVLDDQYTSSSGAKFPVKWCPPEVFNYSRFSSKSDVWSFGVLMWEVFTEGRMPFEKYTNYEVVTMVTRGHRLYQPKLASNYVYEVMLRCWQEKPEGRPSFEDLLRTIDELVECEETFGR
# [5] = target: T3, Tyrosine-protein kinase Tec (Homo sapiens); conditions: at 10 µM
# [6] = target: Angiopoietin-1 receptor (Homo sapiens) (UniProt Q02763); conditions: at 1 µM
# [7] = target: Angiopoietin-1 receptor (Homo sapiens) (UniProt Q02763); conditions: at 10 µM
# [8] = target: High affinity nerve growth factor receptor (Homo sapiens) (UniProt P04629); conditions: at 1 µM
# [9] = target: High affinity nerve growth factor receptor (Homo sapiens) (UniProt P04629); conditions: at 10 µM
# [10] = target: BDNF/NT-3 growth factors receptor (Homo sapiens) (UniProt Q16620); conditions: at 1 µM
# Sequence of BDNF/NT-3 growth factors receptor (Homo sapiens) (Q16620 32-822 limits assumed): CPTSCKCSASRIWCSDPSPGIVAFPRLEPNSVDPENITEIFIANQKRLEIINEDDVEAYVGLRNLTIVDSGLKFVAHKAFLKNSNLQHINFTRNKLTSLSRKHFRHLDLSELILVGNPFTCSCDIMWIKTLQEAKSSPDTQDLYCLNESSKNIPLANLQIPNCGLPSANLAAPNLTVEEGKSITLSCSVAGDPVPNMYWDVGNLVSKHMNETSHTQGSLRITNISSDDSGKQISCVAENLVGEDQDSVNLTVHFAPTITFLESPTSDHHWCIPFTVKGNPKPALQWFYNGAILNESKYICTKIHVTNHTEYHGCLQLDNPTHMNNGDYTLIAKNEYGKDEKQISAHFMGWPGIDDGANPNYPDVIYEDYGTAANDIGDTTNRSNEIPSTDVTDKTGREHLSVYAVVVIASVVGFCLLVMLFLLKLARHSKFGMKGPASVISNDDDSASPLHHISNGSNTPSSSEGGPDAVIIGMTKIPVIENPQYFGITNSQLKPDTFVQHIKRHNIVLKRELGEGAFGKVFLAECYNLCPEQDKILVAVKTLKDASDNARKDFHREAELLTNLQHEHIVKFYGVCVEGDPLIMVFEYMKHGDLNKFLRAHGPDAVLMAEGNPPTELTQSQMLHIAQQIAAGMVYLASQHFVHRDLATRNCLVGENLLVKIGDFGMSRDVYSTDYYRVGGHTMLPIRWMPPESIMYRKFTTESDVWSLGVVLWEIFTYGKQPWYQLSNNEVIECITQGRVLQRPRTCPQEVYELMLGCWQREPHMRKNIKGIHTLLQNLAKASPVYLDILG
# Sequence of Angiopoietin-1 receptor (Homo sapiens) (Q02763 whole entry): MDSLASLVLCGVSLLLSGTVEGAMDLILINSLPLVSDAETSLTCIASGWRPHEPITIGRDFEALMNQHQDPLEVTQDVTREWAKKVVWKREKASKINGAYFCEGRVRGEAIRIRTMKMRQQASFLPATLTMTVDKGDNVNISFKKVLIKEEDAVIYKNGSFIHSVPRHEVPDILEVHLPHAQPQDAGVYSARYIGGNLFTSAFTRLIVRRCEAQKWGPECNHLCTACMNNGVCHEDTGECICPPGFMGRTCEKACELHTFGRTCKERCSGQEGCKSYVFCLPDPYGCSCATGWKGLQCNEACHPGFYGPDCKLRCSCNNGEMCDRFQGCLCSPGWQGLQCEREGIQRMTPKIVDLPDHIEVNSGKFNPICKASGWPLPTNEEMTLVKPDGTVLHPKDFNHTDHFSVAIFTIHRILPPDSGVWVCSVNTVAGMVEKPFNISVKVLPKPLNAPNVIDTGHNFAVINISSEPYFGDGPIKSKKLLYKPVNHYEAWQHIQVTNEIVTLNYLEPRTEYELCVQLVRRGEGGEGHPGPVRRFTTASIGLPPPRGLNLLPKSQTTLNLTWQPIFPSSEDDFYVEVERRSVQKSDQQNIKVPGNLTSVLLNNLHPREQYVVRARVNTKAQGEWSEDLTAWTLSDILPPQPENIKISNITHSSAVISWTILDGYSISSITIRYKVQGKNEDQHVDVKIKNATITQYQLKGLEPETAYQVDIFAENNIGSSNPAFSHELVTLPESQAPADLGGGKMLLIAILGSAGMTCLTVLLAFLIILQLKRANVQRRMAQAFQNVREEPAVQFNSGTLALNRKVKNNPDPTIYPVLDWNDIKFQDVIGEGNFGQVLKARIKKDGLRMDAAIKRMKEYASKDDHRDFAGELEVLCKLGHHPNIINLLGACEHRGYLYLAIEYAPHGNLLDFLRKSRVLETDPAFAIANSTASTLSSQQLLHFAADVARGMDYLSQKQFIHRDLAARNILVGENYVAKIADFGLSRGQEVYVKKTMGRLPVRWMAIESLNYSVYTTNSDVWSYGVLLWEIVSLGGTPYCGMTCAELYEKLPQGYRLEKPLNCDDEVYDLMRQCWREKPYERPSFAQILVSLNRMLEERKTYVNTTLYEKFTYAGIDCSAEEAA
# Sequence of High affinity nerve growth factor receptor (Homo sapiens) (P04629 33-796 limits assumed): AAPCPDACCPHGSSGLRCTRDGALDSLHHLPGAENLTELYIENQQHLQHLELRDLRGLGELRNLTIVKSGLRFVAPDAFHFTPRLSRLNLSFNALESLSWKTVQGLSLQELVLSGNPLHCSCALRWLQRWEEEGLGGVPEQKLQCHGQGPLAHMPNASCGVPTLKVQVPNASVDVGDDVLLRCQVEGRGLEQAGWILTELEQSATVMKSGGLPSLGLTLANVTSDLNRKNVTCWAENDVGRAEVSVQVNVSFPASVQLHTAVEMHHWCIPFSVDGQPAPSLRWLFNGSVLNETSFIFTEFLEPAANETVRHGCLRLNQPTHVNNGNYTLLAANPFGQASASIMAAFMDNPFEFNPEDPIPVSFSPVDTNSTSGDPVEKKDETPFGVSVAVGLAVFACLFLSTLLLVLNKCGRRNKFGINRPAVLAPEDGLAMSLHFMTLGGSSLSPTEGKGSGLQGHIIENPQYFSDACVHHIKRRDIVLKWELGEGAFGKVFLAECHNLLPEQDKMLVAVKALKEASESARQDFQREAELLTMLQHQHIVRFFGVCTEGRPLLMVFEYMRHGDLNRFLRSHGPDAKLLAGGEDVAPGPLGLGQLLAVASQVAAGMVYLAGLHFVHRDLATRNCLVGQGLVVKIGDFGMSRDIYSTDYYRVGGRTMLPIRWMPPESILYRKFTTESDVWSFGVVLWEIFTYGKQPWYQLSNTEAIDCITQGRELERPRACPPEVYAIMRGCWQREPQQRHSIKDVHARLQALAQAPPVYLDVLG
Structure (SMILES),residual activity [1] [%],residual activity [2] [%],residual activity [3] [%],residual activity [4] [%],residual activity [5] [%],residual activity [6] [%],residual activity [7] [%],residual activity [8] [%],residual activity [9] [%],residual activity [10] [%]
O=Nc1c(-c2c(O)[nH]c3ccccc23)[nH]c2ccccc12,78,53,78,64,22,103,41,0,0,0
Cn1cc(/C=C2\C(=O)Nc3ccc(S(N)(=O)=O)cc32)c2ccccc21,19,14,72,52,6,86,73,1,1,23
O=C1NC(=O)c2cc(Nc3ccc(F)cc3)c(Nc3ccc(F)cc3)cc21,94,81,61,87,60,70,44,84,56,100
CCN(CC)CCCCN1c2ccccc2Oc2ccc(Cl)cc21,105,102,98,92,78,105,71,90,101,107
CC[n+]1c(/C=C/N(C)c2ccccc2)n(-c2ccccc2)c2ccc(-c3nc4ccccc4s3)cc21,102,73,78,77,27,103,30,85,34,67
Cc1ccc(NC2=CC(=O)c3sc(C)nc3C2=O)cc1,92,98,86,85,93,100,99,89,88,102
CC(C)n1cnc2/c(=N/c3cccc(Cl)c3)nc(NCCO)[nH]c21,94,60,81,71,31,91,89,24,1,8
O=[N+]([O-])c1ccc(-c2nc(-c3ccc(F)cc3)c(-c3ccncc3)[nH]2)cc1,97,85,94,98,70,98,86,96,90,98
O=C(Nc1cccc(Nc2cc(Nc3cccc(C(F)(F)F)c3)ncn2)c1)C1CC1,101,87,77,96,27,60,70,68,9,76
